# EP2 antag = blocks the human prostaglandin E2 receptor EP2; P43116; inhibition, % at 25 µM; C6 glioma cells expressing human EP2, cAMP TR-FRET; cells stimulated with saturating PGE2; AID 1422; hit rate 0.52% among 260,000;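 active = percent inhibition above 40 after rounding to a whole number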;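 note: rat C6 glioma host cells with rolipram phosphodiesterase inhibitor present; the protocol text gives 20 µM as final concentration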
# Target sequence (P43116 whole entry, looked up): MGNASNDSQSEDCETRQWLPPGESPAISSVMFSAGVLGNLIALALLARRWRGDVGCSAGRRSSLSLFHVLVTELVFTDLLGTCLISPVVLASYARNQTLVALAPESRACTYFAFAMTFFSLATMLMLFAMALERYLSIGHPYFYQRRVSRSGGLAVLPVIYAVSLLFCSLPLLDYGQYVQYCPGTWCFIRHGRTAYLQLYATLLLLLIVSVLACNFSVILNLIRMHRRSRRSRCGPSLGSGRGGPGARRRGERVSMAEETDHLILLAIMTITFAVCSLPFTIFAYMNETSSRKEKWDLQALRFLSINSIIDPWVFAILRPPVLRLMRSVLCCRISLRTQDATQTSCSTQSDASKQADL
# Hck Nef HTS = inhibitors of human Hck kinase activated by Nef | inhibition, % at 20 µM | hit rate 0.68% among 220,000 | Recombinant Hck-YEEI plus Nef, Z-Lyte FRET kinase assay | P08631;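 active = Hck-Nef kinase inhibition above about 50%, limit read from the data; inactive = inhibition below that limit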
# p97 inhibitor = human p97 ATPase inhibition; P55072; recombinant p97 ATPase, Kinase-Glo ATP luminescence, 3 h; inhibition, % at 8 µM; hit rate 0.42% among 220,000; in the data active = inhibition above about 15%
# Arbovirus inh = arbovirus infection inhibition; arbovirus infection cell-based antiviral screen; inhibition, % at 10 µM; hit rate 0.37% among 200,000; AID 1251; in the data active = inhibition above about 30%
# EP2 modulator = EP2 receptor (human) modulation. EP2-expressing cells, cAMP HTRF FRET, PGE2 co-stimulation. P43116. AID 940. induction, % at 25 µM. hit rate 0.83% among 260,000;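 active = compounds whose cAMP rise, as percent of the full-agonist control response, exceeds 60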;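 note: rat C6 glioma line stably carrying human EP2 under a CMV promoter; the protocol text gives 20 µM as final concentration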
# Hck-Nef confirm = Hck-Nef kinase inhibition, confirmation; shares compounds with Hck Nef HTS; Recombinant Hck-YEEI:Nef, Z-Lyte FRET kinase assay; calls only at 10 µM; hit rate 28% among 1,300;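 active = average inhibition of at least 50%, with Z-scores no higher than 3 in both the phospho-tyrosine peptide and fluorescence counterscreens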
# A number is an active result; i = inactive; nt = not tested or not shown; + = active, no number. Compounds with a hit are over-represented: about 2.4% of the library has one in this group of screens.
SMILES,EP2 antag,Hck Nef HTS,p97 inhibitor,Arbovirus inh,EP2 modulator,Hck-Nef confirm
O=C1c2ccccc2C(Nc2ccccc2)N1Cc1ccc2c(c1)OCO2 (stereo unspecified),i,i,i,nt,72,nt
Cc1cc(NC(=O)c2ccc3c(c2)C(=O)N(C2CCCCC2)C3=O)no1,i,i,i,i,i,nt
CC1=C/C(=N\OS(=O)(=O)c2ccccc2)C(C)=CC1=O,133,i,i,i,i,nt
O=Cc1cc(N=Nc2ccccc2Cl)ccc1O,i,57,i,i,i,+
O=C(Nc1ccc(Br)cc1)c1csc(-c2ccncc2)n1,174,i,i,i,i,nt
O=c1ccc2[n+]([O-])c3ccc(O)cc3oc-2c1,83,51,i,nt,i,i
NC(=O)c1nn(-c2ccc(Oc3ccccc3)cc2)c(=O)cc1O,i,82,i,i,i,+
Fc1ccc(Br)cc1C1C=C(c2ccc(Br)s2)Nc2ncnn21 (stereo unspecified),i,i,i,36.7,i,nt
CC(=O)/C(=C(/O)c1ccccc1)c1nc2ccccc2[nH]1,i,124.4,i,i,i,+
O=C(Nc1ccccc1C(=O)O)c1cccc(NC(=O)c2ccc(Br)o2)c1,i,i,i,32,i,nt
CC1CCCCC1NC(=O)COn1nnc2ccc(Cl)cc21 (stereo unspecified),i,i,i,i,i,nt
c1ccc(-c2oc3ncnc(NCCCN4CCOCC4)c3c2-c2ccccc2)cc1,i,61,i,i,i,+
CC(C)NC(=O)CSc1nc2ccccc2n1CC(=O)NC(C)C,i,nt,nt,nt,i,nt
O=C(CSc1nnc(-c2ccncc2)n1Cc1ccco1)Nc1cc(C(F)(F)F)ccc1Cl,i,nt,nt,nt,i,nt
COc1ccc(NC(=O)N(CCN2CCOCC2)Cc2cc3ccc(OC)cc3[nH]c2=O)cc1,i,nt,nt,nt,i,nt
CCOC(=O)c1oc2ccc(OC)cc2c1CSc1ccccn1,i,nt,nt,nt,62,nt
Cc1ccc(-c2nc(N)s[n+]2-c2ccccc2)cc1,i,101.0,i,i,i,+
CC(C)CCN1CCN(Cc2ccc(Sc3nncn3C)o2)CC1CCO (stereo unspecified),i,i,i,i,i,nt
COc1ccc(CNC(=O)C2CCN(c3nc4ccccc4n3C)CC2)c(OC)c1,i,nt,nt,nt,i,nt
O=C(NC1CCCCC1)C(c1cccs1)N(Cc1ccco1)C(=O)c1cccs1 (stereo unspecified),i,nt,nt,nt,i,nt
Cc1cc(=Nc2ccc3c(c2)c(N)cc(C)[n+]3C)nc(N)n1C,42.4,nt,nt,nt,i,nt
O=C(Nc1ccccc1)Nc1snnc1C(=O)Nc1cccc(O)c1,i,60.3,i,47.5,i,+
CCCCOc1ccc(C(O)C(CN2CCCCC2)c2ccccc2)cc1 (stereo unspecified),i,i,i,37,i,nt
COc1ccc(-c2oc3ncnc(NCCCN4CCOCC4)c3c2-c2ccc(OC)cc2)cc1,i,94,i,i,61,+
NC(=O)c1nsc(C(=O)N(CC(=O)NCc2ccc(F)cc2)c2ccc3c(c2)OCCO3)c1N,i,nt,nt,nt,i,nt
SMILES,EP2 antag,Hck Nef HTS,p97 inhibitor,Arbovirus inh,EP2 modulator,Hck-Nef confirm
COc1ccc(S(=O)(=O)N2CCN(Cc3ccc4c(c3)OCO4)CC2)cc1Cl,i,nt,nt,nt,i,nt
O=[N+]([O-])c1ccccc1N/N=C/c1ccc2c(c1)OCO2,i,i,i,i,i,nt
O=C1CCCC/C1=C/Nc1ccc(S(=O)(=O)Nc2nccs2)cc1,i,nt,nt,nt,i,nt
COc1ccc2cc3cc(C(=O)Nc4ccc5c(c4)OCCO5)oc3nc2c1,i,52,i,i,i,i
O=C(Nc1nn[nH]n1)c1nc(-c2ccccc2)cc(=O)[nH]1,55,nt,nt,nt,i,nt
COc1ccc(C2=CC3=C(Br)C(=O)C(C)(O)C(=O)C3=CO2)cc1 (stereo unspecified),134,95,nt,nt,i,+
O=C(Nc1cccc(S(=O)(=O)NC2=NCCCCC2)c1)c1cc(-c2ccco2)nc2ccccc12,i,92.9,i,nt,i,+
COc1ccc([C@H]2CN(Cc3ccccc3)C[C@@H]2NC(=O)c2ccccn2)cc1OC,i,nt,nt,nt,i,nt
Nc1c(C(=O)NC2CC2)sc2nc3c(c(-c4ccco4)c12)CC/C3=C/c1ccco1,i,85.3,28.4,i,i,i
CCOc1cc(/C=N/N=C2/NC(=O)C(CC(=O)O)S2)ccc1OCc1ccc(Cl)cc1Cl (stereo unspecified),i,54,i,i,i,i
CS(=O)(=O)N(CC(=O)N/N=C/c1ccc(OCC(=O)N2CCOCC2)cc1)c1ccccc1Cl,i,128.9,i,i,i,i
CCc1cc(=O)n2[nH]c(C)c(-c3ccc(F)cc3)c2n1,i,nt,nt,nt,i,nt
O=C(Nc1cccc(S(=O)(=O)NC2=NCCCCC2)c1)c1cc(-c2ccncc2)nc2ccccc12,i,i,i,i,i,nt
N#Cc1c(NC(=O)CSc2nnc(-c3ccc(Br)cc3)o2)sc2c1CCCC2,i,nt,nt,nt,i,nt
Cc1n[nH]c(=O)c2cc3sccc3n12,i,nt,nt,nt,i,nt
CCOC(=O)c1[nH]c2ccc(F)cc2c1NC(=O)OC,i,nt,nt,nt,i,nt
C=CCn1c(-c2cccs2)nc2nc3ccccc3nc21,i,71.9,i,i,i,i
CC(=O)C1=C(O)C(=O)N(CC#N)C1c1ccc(Cl)cc1Cl (stereo unspecified),i,nt,nt,nt,i,nt
CCOC(=O)c1[nH]c2ccccc2c1NC(=S)Nc1cc(C)ccc1C,i,57,i,i,i,i
Cc1cccc2cc(CN(CCO)C(=S)NCc3ccco3)c(=O)[nH]c12,i,nt,nt,nt,i,nt
CN(C(=O)c1sc2nc(N3CCOCC3)c3c(c2c1N)CCCC3)c1ccccc1,i,53,i,i,i,i
Cc1ccc(Cn2c(=N)c(C#N)cc3c(=O)n4ccccc4nc32)cc1,i,nt,nt,nt,i,nt
CCC(=O)Nc1ccccc1N1CCN(C(=O)C(C)C)CC1,i,nt,nt,nt,i,nt
CC1(C)Cc2cccc(OCC(=O)NC3CC3)c2O1,i,i,i,i,i,nt
Cc1ccc(-n2sc3ccccc3c2=O)cc1S(=O)(=O)N1CCCCC1,i,115,i,i,i,+
SMILES,EP2 antag,Hck Nef HTS,p97 inhibitor,Arbovirus inh,EP2 modulator,Hck-Nef confirm
COC(=O)CCCC1=CC2=CC(=O)C(C)(OC(=O)c3cnc4ccccc4n3)C(=O)C2=CO1 (stereo unspecified),i,nt,nt,nt,nt,nt
O=C(Cn1nc2c3ccccc3nc(C3CC3)n2c1=O)N1CCc2ccccc21,nt,nt,nt,nt,i,nt
CCC(=O)OC1(C)C(=O)C2=COC(c3ccc(OC)cc3)=CC2=C(Br)C1=O (stereo unspecified),i,81,nt,nt,i,i
Cc1cc(C)n(C(=O)COc2ccc(Cl)cc2Cl)n1,i,i,i,i,i,nt
Nc1ccc(CN2CCCCC2)cc1,i,nt,nt,nt,i,nt
COc1ccc2c(c1)C(=O)/C(=C/C=C/c1ccccc1)CC2,i,i,i,i,i,nt
N#Cc1cc2c(=O)n3ccccc3nc2n(-c2ccc(Cl)cc2)c1=O,i,173,i,i,i,nt

# Bioassay records from PubChem.
